Several values for one entry are separate records, joined by “and”; a condition that tells them apart may be missing. Identical values can stand only once. This is part of a sample that, as a whole, favours compounds with a hit. Of some 83,000 tested, about 20% had one in any assay.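 Note: values are percent growth. 100 is the growth of untreated cells, values between 100 and 0 indicate rising inhibition; between -100 and 0 indicates cell death.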 Activity calls are given as the source filed them. The calls were made as follows: active = growth percent below 10; inactive = the rest.

Among the test systems are SR leukemia; RPMI-8226 leukemia; OVCAR-8 ovarian; OVCAR-5 ovarian; OVCAR-4 ovarian; SK-OV-3 ovarian; IGROV1 ovarian; OVCAR-3 ovarian; HS 578T breast; NCI/ADR-RES ovarian; T-47D breast; BT-549 breast; MDA-MB-435 melanoma; SW-620 colon; MCF7 breast; HCT-116 colon; HCC-2998 colon; KM12 colon; MDA-MB-468 breast.
Holding throughout (test): NCI-60 one-dose screen, 48 h (100 = growth as untreated, 0 = no growth, -100 = all killed)
Conditions in all cases: 10 µM

As for `COc1ccc(/C=C/C(=O)c2ccc(N3CCN(C)CC3)cc2)c(C(F)(F)F)c1`, the growth in the experiment with SR leukemia is 7.12% (active); with RPMI-8226 leukemia, 0.333% (active); with OVCAR-8 ovarian, 49.6% (inactive); in the experiment with OVCAR-5 ovarian it was 86.4% (inactive); with OVCAR-4 ovarian it was 43.9% (inactive); with SK-OV-3 ovarian, 63.7% (inactive). Further, the growth is 55% (inactive) with IGROV1 ovarian; 46.9% (inactive) with OVCAR-3 ovarian; 18.8% (inactive) with HS 578T breast; 59.3% (inactive) with NCI/ADR-RES ovarian; 39.7% (inactive) in the experiment on T-47D breast; 40.7% (inactive) in the experiment on BT-549 breast. Further, the growth was -54.9% (active) with MDA-MB-435 melanoma; -80% (active) in the experiment on SW-620 colon; -54.1% (active) with MCF7 breast; 11.4% (inactive) in the experiment on HCT-116 colon; -49.4% (active) with HCC-2998 colon; 8.95% (active) with KM12 colon. Besides, the growth with MDA-MB-468 breast is -10.7% (active).
In the case of `CCNCCCn1c2c(c3cc(OC)c(OC)cc3c1=O)C(=O)c1cc3c(nc1-2)OCO3`, the growth is -7.45% (active) with SR leukemia; -34.7% (active) in the experiment with RPMI-8226 leukemia; -64.5% (active) in the experiment on OVCAR-8 ovarian; -88.7% (active) with OVCAR-5 ovarian; 57.9% (inactive) with OVCAR-4 ovarian; 35.4% (inactive) with SK-OV-3 ovarian. In addition, the growth in the experiment with IGROV1 ovarian is 18.4% (inactive); in the experiment on OVCAR-3 ovarian, -90.1% (active); with HS 578T breast, 97.4% (inactive); in the experiment with NCI/ADR-RES ovarian, -30.8% (active); in the experiment on T-47D breast, 31.6% (inactive); in the experiment on BT-549 breast, 36.2% (inactive). The growth with MDA-MB-435 melanoma was -83.1% (active); with SW-620 colon it was 38.7% (inactive); in the experiment with MCF7 breast it was -88.9% (active); with HCT-116 colon, -70.2% (active); in the experiment on HCC-2998 colon, 20% (inactive); in the experiment on KM12 colon, 33.7% (inactive). For the same compound, the growth in the experiment with MDA-MB-468 breast was -36.2% (active).
`O=C(Cc1ccc2c(c1)CN(C1CCC(=O)NC1=O)C2=O)NCCc1ccccc1` (configuration not stated): the growth was 53.5% (inactive) in the experiment on SR leukemia; 45.6% (inactive) in the experiment on RPMI-8226 leukemia; 4.26% (active) in the experiment with OVCAR-8 ovarian; 37.6% (inactive) with OVCAR-5 ovarian; 10.6% (inactive) in the experiment with OVCAR-4 ovarian; 28% (inactive) with SK-OV-3 ovarian. In addition, the growth with IGROV1 ovarian was 2.99% (active); in the experiment with OVCAR-3 ovarian, 20.1% (inactive); in the experiment on HS 578T breast, -5.24% (active); in the experiment with NCI/ADR-RES ovarian, 28.4% (inactive); with T-47D breast it was 1.71% (active); in the experiment on BT-549 breast, -37.2% (active). Moreover, the growth with MDA-MB-435 melanoma was 35% (inactive); in the experiment with SW-620 colon, 10.6% (inactive); with MCF7 breast it was 18.9% (inactive); with HCT-116 colon, 70.8% (inactive); in the experiment with HCC-2998 colon it was -11.4% (active); in the experiment with KM12 colon, 6.24% (active). The growth in the experiment with MDA-MB-468 breast is -46.1% (active).
For the compound `N#Cc1c(NC(=O)c2ccc(C(F)(F)F)cc2)sc2c1CCC(=O)C2`, the growth in the experiment on SR leukemia is 11.3% (inactive); in the experiment on RPMI-8226 leukemia, 7.34% (active); in the experiment on OVCAR-8 ovarian, -32.3% (active); with OVCAR-5 ovarian it was -80.6% (active); in the experiment with OVCAR-4 ovarian it was -24.6% (active); with SK-OV-3 ovarian it was -54.1% (active). Besides, the growth with IGROV1 ovarian was -79.3% (active); in the experiment with OVCAR-3 ovarian it was -92.9% (active); with HS 578T breast, -27.1% (active); in the experiment on NCI/ADR-RES ovarian, -44.8% (active); in the experiment on T-47D breast, -36.9% (active); with BT-549 breast it was -80.6% (active). The growth in the experiment on MDA-MB-435 melanoma was -41.4% (active); in the experiment on SW-620 colon it was -63% (active); in the experiment with MCF7 breast it was -16.9% (active); in the experiment with HCT-116 colon it was -46.3% (active); in the experiment on HCC-2998 colon, -96.7% (active); in the experiment with KM12 colon, -36.3% (active). Besides, in the experiment on MDA-MB-468 breast, the growth is -71% (active).
Consider `N#Cc1c(NC(=O)c2ccc(C(F)(F)F)c(Cl)c2)sc2c1CCC(=O)C2`, for which the growth with SR leukemia was -11.8% (active); in the experiment with RPMI-8226 leukemia, 0.426% (active); in the experiment with OVCAR-8 ovarian, -34% (active); in the experiment with OVCAR-5 ovarian, -8.2% (active); with OVCAR-4 ovarian, -21.1% (active); in the experiment with SK-OV-3 ovarian, -30.1% (active). In addition, the growth in the experiment on IGROV1 ovarian is -35.3% (active); with OVCAR-3 ovarian, -57% (active); in the experiment with HS 578T breast, -26% (active); with NCI/ADR-RES ovarian, -48.9% (active); in the experiment on T-47D breast, -53% (active); with BT-549 breast it was -82.1% (active). Also, the growth with MDA-MB-435 melanoma is -68.4% (active); with SW-620 colon, -56.8% (active); in the experiment on MCF7 breast, -3.57% (active); in the experiment with HCT-116 colon, -44.9% (active); in the experiment with HCC-2998 colon it was -74.4% (active); in the experiment on KM12 colon, -28.4% (active). Besides, the growth with MDA-MB-468 breast is -71.2% (active).
In the case of `CC(=O)c1ccc(Nc2nc(SC(C)C)nc(-c3ccccc3)c2C#N)cc1`, the growth is 70% (inactive) with SR leukemia; 90.3% (inactive) in the experiment on RPMI-8226 leukemia; 5.17% (active) in the experiment on OVCAR-8 ovarian; 55.8% (inactive) in the experiment on OVCAR-5 ovarian; -19.1% (active) in the experiment with OVCAR-4 ovarian; 36.2% (inactive) in the experiment on SK-OV-3 ovarian. Moreover, the growth in the experiment with IGROV1 ovarian is 8.92% (active); in the experiment on OVCAR-3 ovarian, 25.3% (inactive); in the experiment with HS 578T breast it was 28.2% (inactive); with NCI/ADR-RES ovarian, 1.21% (active); with T-47D breast it was 58.7% (inactive); in the experiment with BT-549 breast, 90.7% (inactive). Besides, the growth in the experiment with MDA-MB-435 melanoma is 47.4% (inactive); in the experiment with SW-620 colon, 34.9% (inactive); in the experiment with MCF7 breast, 26.4% (inactive); with HCT-116 colon, 8.81% (active); in the experiment with HCC-2998 colon it was 70.2% (inactive); with KM12 colon, 82.2% (inactive). Further, the growth with MDA-MB-468 breast was 131% (inactive) and -1.07% (active).
In the case of `COC(=O)C[C@](O)(CCCC(C)(C)O)C(=O)O[C@H]1C(OC)=C[C@@]23CCC(=O)N2CCc2cc4c(cc2[C@@H]13)OCO4`, the growth in the experiment with SR leukemia is 80.6% (inactive); with RPMI-8226 leukemia it was 106% (inactive); with OVCAR-8 ovarian it was 107% (inactive); with OVCAR-5 ovarian it was 102% (inactive); with OVCAR-4 ovarian it was 90.1% (inactive); in the experiment with SK-OV-3 ovarian it was 103% (inactive). Moreover, the growth with IGROV1 ovarian was 93% (inactive); with OVCAR-3 ovarian, 94.8% (inactive); with HS 578T breast it was 87.9% (inactive); with NCI/ADR-RES ovarian it was 102% (inactive); in the experiment on T-47D breast, 89.8% (inactive); with BT-549 breast, 118% (inactive). The growth in the experiment with MDA-MB-435 melanoma is 104% (inactive); with SW-620 colon, 91.9% (inactive); with MCF7 breast, 87.3% (inactive); in the experiment with HCT-116 colon, 89.7% (inactive); with HCC-2998 colon it was 88% (inactive); with KM12 colon it was 98.3% (inactive). The growth in the experiment on MDA-MB-468 breast is 81.1% (inactive).
Consider `COc1cc(/C=C/C(=O)c2ccc(S(=O)(=O)NCCNc3nc(Nc4ccc(F)cc4)nc(N(C)C)n3)cc2)cc(OC)c1OC`, for which the growth in the experiment with SR leukemia was 3.14% (active); in the experiment on RPMI-8226 leukemia it was 7.35% (active); with OVCAR-8 ovarian, -65% (active); in the experiment with OVCAR-5 ovarian, -23.4% (active); in the experiment with OVCAR-4 ovarian, 22.8% (inactive); in the experiment on SK-OV-3 ovarian, 109% (inactive). Besides, the growth in the experiment with IGROV1 ovarian is -48.9% (active); in the experiment with OVCAR-3 ovarian, -88.1% (active); with HS 578T breast, 67.3% (inactive); with NCI/ADR-RES ovarian, 46.6% (inactive); in the experiment on T-47D breast, 26.2% (inactive); with BT-549 breast, -9.95% (active). In addition, the growth in the experiment on MDA-MB-435 melanoma is -24.8% (active); in the experiment on SW-620 colon it was 1.12% (active); in the experiment on MCF7 breast, -76.1% (active); with HCT-116 colon, -69.6% (active); in the experiment with HCC-2998 colon it was -99% (active); in the experiment with KM12 colon, -81.1% (active). Also, the growth in the experiment with MDA-MB-468 breast was -50.5% (active).

These data come from PubChem BioAssay (NCI).
